# Laboratory results: PubChem BioAssay AID729 (The Scripps Research Institute Molecular Screening Center, 2007)
# The campaign covered roughly 97,000 compounds. About 450 (0.46%) were called active. What follows is part of a selection rich in actives, with near analogues and random picks from the rest. Values without a mark were called inactive. Cut-off read from the data, not from the text of the source: active = activation above about 16%; inactive = the rest.
# Molecular target: Sphingosine 1-phosphate receptor 2 (Homo sapiens) (UniProt O95136)
# Sequence (O95136 whole entry, looked up): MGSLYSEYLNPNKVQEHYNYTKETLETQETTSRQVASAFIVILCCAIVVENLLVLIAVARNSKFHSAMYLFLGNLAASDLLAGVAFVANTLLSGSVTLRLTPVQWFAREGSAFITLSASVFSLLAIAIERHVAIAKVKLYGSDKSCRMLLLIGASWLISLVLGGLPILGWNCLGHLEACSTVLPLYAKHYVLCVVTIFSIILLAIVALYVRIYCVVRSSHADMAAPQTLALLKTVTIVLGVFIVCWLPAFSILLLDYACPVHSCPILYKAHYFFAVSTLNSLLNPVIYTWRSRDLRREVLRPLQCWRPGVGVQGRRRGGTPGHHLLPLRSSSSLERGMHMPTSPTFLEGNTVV
# Assay: S1P2 receptor agonists, primary screen, cell-based (AID 729);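 note: 0% = vehicle low control and 100% = maximal reference agonist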
# Conditions: S1P2-expressing cell line, agonist reporter read-out; at 4.5 µM; active compounds read high
row,Compound,activation
1,CC1CN(S(=O)(=O)c2ccccc2)C(C)CN1S(=O)(=O)c1ccccc1 (stereo not given),-2.5%
2,Cc1c(NC(=O)c2cc(-c3ccc(Cl)s3)nc3ccccc23)c(=O)n(-c2ccccc2)n1C,-14.2%
3,CONC(=O)c1cc(OCC(F)(F)F)ccc1OCC(F)(F)F,-3.47%
4,O=C(Nc1ccc(Br)c2cccnc12)c1ccc(Cn2cc([N+](=O)[O-])cn2)o1,-1.75%
5,O=[N+]([O-])c1ccc(Oc2ccc(F)cc2Br)c2ccncc12,-12.3%
6,Cc1nc(Cl)c2oc3ccccc3c2n1,1.01%
7,C=C(C)Cn1c(N2CCCC2)nc2c1c(=O)[nH]c(=O)n2C,19.6% (active)
8,O=C(/C=C/c1cccs1)c1cc(Cl)ccc1OC(=O)N1CCOCC1,-8.27%
9,Nc1c(C(=O)NCc2ccccc2)sc2nc3c(cc12)C(=O)CCC3,-2.41%
10,CC(C)c1ccc(NC(=O)CCN2C(=O)c3ccc([N+](=O)[O-])cc3C2=O)cc1,-2.71%
11,O=C(NC(C(=O)NCCN1CCOCC1)C12CC3CC(CC(C3)C1)C2)C1CCCCC1 (stereo not given),-4.77%
12,COc1ccc(N(CC(=O)N/N=C/c2cccs2)S(=O)(=O)c2ccc(OC)c(OC)c2)cc1,-7.16%
13,COc1ccc(CSc2nc(N3CCOCC3)c3c(c2C#N)CC(C)(C)OC3)cc1,-4.98%
14,Cc1ccc(S(=O)(=O)/N=C(/Nc2ccccn2)c2ccc(Cl)cc2)cc1,-4.9%
15,Cc1sc2nc(SCC(N)=O)n(C)c(=O)c2c1C,-6.32%
16,CCc1c(O)cc2n(c1=O)-c1ccccc1C2(C)C,-1.15%
17,O=C(Nc1ccn(Cc2ccccc2F)n1)c1ccc(COc2ccc(Cl)cc2Cl)o1,-5.78%
18,CCCCCOC(=O)C1=C(C)Nc2nnnn2C1c1ccc(OC)c(OC)c1OC (stereo not given),-4.69%
19,CCOc1cc(C2C(C(=O)OC)=CN(C3CCCC3)C=C2C(=O)OC)cc(Br)c1O,7.13%
20,O=C(CN1CCN(S(=O)(=O)c2ccc3ccccc3c2)CC1)NC(=O)NC1CCCCC1,-7.63%

row,Compound,activation
1,O=C(Cc1ccccc1)N/N=C/c1ccc(Cl)cc1Cl,2.34%
2,C=CCn1c(-c2ccc(Cl)cc2)ccc(C#N)c1=O,-1.04%
3,O=C1Nc2ccc(Br)cc2/C1=N/N=C/C1=C(N2CCOCC2)C(=C\c2ccccc2)/CC1,-5.74%
4,COc1ccc(C2C(C(C)=O)=C(O)C(=O)N2Cc2cccnc2)cc1 (stereo not given),-3.66%
5,CC(C)(C)c1ccc(OC2=CS(=O)(=O)c3ccccc32)cc1,-6.02%
6,Cc1ccc(N2CCN(C3=NC(=O)/C(=C\c4cccs4)S3)CC2)cc1,-8.97%
7,OCCNc1nc2ccccc2n1-c1ncnc2sc3c(c12)CCC3,17.8% (active)
8,CC(C)C(=O)Nc1nnc(Sc2ccc(N(C)C)cc2)s1,-5.86%
9,COc1cccc(-c2cc(C(=O)N/N=C/c3ccc(OC)c(COC(C)=O)c3)c3ccccc3n2)c1,-4%
10,Cn1c(=O)n(C)c2cc(/C=N/NC(=O)c3cccc(Br)c3)ccc21,-7.52%
11,COc1ccc(-c2nc3ccccc3n2CCC(C)C)cc1OC,-4.13%
12,O=C(Oc1ccc([N+](=O)[O-])cc1)c1ccc2ccccc2n1,-2.37%
13,Cc1noc(C)c1CSCC(=O)Nc1nc2ccc(Oc3ccccc3)cc2s1,-9.84%
14,O=C(NC1CCCCC1)c1cc([N+](=O)[O-])ccc1N1CCOCC1,-3.96%
15,COC(=O)c1ccccc1Oc1c(F)c(F)nc(N2CCOCC2)c1F,-3.44%
16,Cc1ccc2oc(=O)c3cnn(CC(=O)N(Cc4ccco4)C4CCCCC4)c3c2c1,-2.42%
17,CC(C)n1c(-c2cccs2)nc2ccccc21,-0.76%
18,NC1=NC(=O)C2(COC(c3ccccc3Cl)OC2)S1 (stereo not given),-5.49%
19,Cc1ccccc1-c1nnc(SCC(=O)NCc2ccc3c(c2)OCO3)n1C,-6.95%
20,CSCc1cc(N(C)C)nc(SCc2ccc(Cl)cc2Cl)n1,-6.28%

row,Compound,activation
1,COc1ccc(-c2cc(C(=O)n3cnc4ccccc43)c3ccccc3n2)cc1,-1.61%
2,O=C(O)[C@@H]1CCCN1c1ncnc2sc3c(c12)CCC3,-0.47%
3,O=C(O)c1cc2ccccc2c(=O)s1,-6.32%
4,O=C(c1cc2c(s1)CCC2)N1CCN(c2ccccc2)CC1,-4.17%
5,COC(=O)C1=C(C)N(C)C(C)=C(C(=O)OC)C1c1cccc(Br)c1,-1.98%
6,Nc1nnc(SCCN2C(=O)c3ccccc3S2(=O)=O)s1,17.5% (active)
7,CO/N=C/c1ccc(N2CCN(C(=O)c3cccc(Cl)c3)CC2)c([N+](=O)[O-])c1,-3.08%
8,COc1ccc(C(=O)Nc2ccc(F)cc2F)cc1,-5.08%
9,O=C(Cc1ncc(C(F)(F)F)cc1Cl)Nc1cccc(Br)c1,-3.95%
10,N#Cc1c(C(F)(F)F)cc(-c2ccccc2)nc1SCC(=O)N1CCOCC1,-6.15%
11,CCOC(=O)c1sc(NC(=O)C(CC)Sc2nccn2C)nc1C (stereo not given),-5.49%
12,CC(C)C(NS(=O)(=O)c1cccs1)C(=O)Nc1nc(C(C)(C)C)cs1 (stereo not given),-5.87%
13,COc1cc(C2C(C(=O)OCCC#N)=C(C)NC3=C2S(=O)(=O)c2ccccc23)cc(OC)c1OC (stereo not given),26.2% (active)
14,Cc1ccc(-n2c(=O)c(C#N)cc3c(=O)n4ccccc4nc32)cc1C,5.21%
15,FC(F)(F)c1cccc(-c2cc3ccccc3nc2N2CCCC2)c1,-10.1%
16,Cc1ccc(-c2nc(C)sc2CC(=O)O)cc1,-2.07%
17,CC(C)C(=O)Nc1ccc2c(c1)oc1ccccc12,0.25%
18,O=C(NCc1ccco1)C1CCCN(S(=O)(=O)c2ccccc2)C1 (stereo not given),-2.97%
19,Cc1cc(N=CC2=C(O)CCCC2=O)no1,-0.19%
20,CCOc1ccccc1C1C(C(=O)OC)=CN(C)C=C1C(=O)OC,25.5% (active)
